# How the values were obtained:
# Test in all cases: PBM binding z-score (relative to random genomic background probes); higher = stronger binding; sequences stand for … in GC…GCGATTGACAGCGTAGAATGAAGG
# [1] = test system: FXR:RXRa (NR concentration 270 nM, RXRa partner concentration 90 nM)
# Summary of the method: (§1)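 Antibodies against each partner of ligand-free nuclear receptor dimers (one per run) detected binding on custom Agilent 4×180K protein-binding microarrays after 1 h incubation. The double-stranded probes had 34-nt variable regions carrying direct-repeat seeds, single-nucleotide variants, half-site ablations and random human genomic background sequences. Binding z-scores, from regression-normalized fluorescence, use the random background probes as reference.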
# [2] = test system: LXRa:RXRa (NR concentration 270 nM, RXRa partner concentration 90 nM)
# Summary of the method: as §1
# [3] = test system: LXRa homodimer (NR concentration 270 nM)
# Summary of the method: as §1
# [4] = test system: LXRb:RXRa (NR concentration 270 nM, RXRa partner concentration 90 nM)
# Summary of the method: as §1
# [5] = test system: LXRb homodimer (NR concentration 270 nM)
# Summary of the method: as §1
# [6] = test system: PPARa:RXRa (NR concentration 270 nM, RXRa partner concentration 90 nM)
# Summary of the method: as §1
# [7] = test system: PPARg:RXRa (NR concentration 180 nM, RXRa partner concentration 90 nM)
# Summary of the method: as §1
# [8] = test system: PPARg:RXRa 270nM:90nM, anti-RXR (NR concentration 270 nM, RXRa partner concentration 90 nM)
# Summary of the method: as §1
# [9] = test system: PPARg:RXRa 30nM:10nM, anti-RXR (NR concentration 30 nM, RXRa partner concentration 10 nM)
# Summary of the method: as §1
# [10] = test system: PPARg:RXRa 90nM:30nM, anti-RXR (NR concentration 90 nM, RXRa partner concentration 30 nM)
# Summary of the method: as §1
# [11] = test system: PPARg:RXRa DBDmut IVT, anti-RXR (DBD mutation: RXRa K156A/R161A, NR concentration 270 nM, RXRa partner concentration 90 nM)
# Summary of the method: as §1
# [12] = test system: PPARg:RXRa IVT, anti-PPARg (NR concentration 270 nM, RXRa partner concentration 90 nM)
# Summary of the method: as §1
# [13] = test system: PPARg DBDmut:RXRa IVT, anti-PPARg (DBD mutation: PPARg1 K132A/R137A, NR concentration 270 nM, RXRa partner concentration 90 nM)
# Summary of the method: as §1
# [14] = test system: PPARg DBDmut IVT, anti-PPARg (DBD mutation: PPARg1 K132A/R137A, NR concentration 270 nM)
# Summary of the method: as §1
# [15] = test system: PPARg homodimer (NR concentration 180 nM)
# Summary of the method: as §1
# [16] = test system: PXR:RXRa (NR concentration 270 nM, RXRa partner concentration 90 nM)
# Summary of the method: as §1
# [17] = test system: PXR homodimer (NR concentration 270 nM)
# Summary of the method: as §1
# [18] = test system: RARa:RXR (NR concentration 270 nM, RXRa partner concentration 90 nM)
# Summary of the method: as §1
# [19] = test system: RARa homodimer (NR concentration 270 nM)
# Summary of the method: as §1
# [20] = test system: RARb:RXRa (NR concentration 270 nM, RXRa partner concentration 90 nM)
# Summary of the method: as §1
Sequence,PBM binding z-score [1],PBM binding z-score [2],PBM binding z-score [3],PBM binding z-score [4],PBM binding z-score [5],PBM binding z-score [6],PBM binding z-score [7],PBM binding z-score [8],PBM binding z-score [9],PBM binding z-score [10],PBM binding z-score [11],PBM binding z-score [12],PBM binding z-score [13],PBM binding z-score [14],PBM binding z-score [15],PBM binding z-score [16],PBM binding z-score [17],PBM binding z-score [18],PBM binding z-score [19],PBM binding z-score [20]
CGTAAAAGTTCAAGGTAACGTAACAGAAAGCAGC,5.78,5.24,2.41,3.04,1.2,4.35,2.48,3.11,1.09,1.91,0.129,1.62,1.87,1.28,2.19,3.49,1.82,2.92,1.29,4.99
AGTCAAAGTTCATTAGGTAACGTAAGATTCAGCT,5.94,6.16,5.2,3.29,1.67,4.63,6.37,6.16,3.38,5.54,1.93,4.02,1.72,1.88,3.26,4.83,6.94,3.77,1.92,4.7
GCTTACGGGTCAAAGGTTATAGCATGAATAGAAT,7.45,5.9,0.64,6.1,0.563,6.96,11.1,9.42,9.01,9.91,4.91,5.87,1.16,0.991,2.12,6.26,0.29,8.55,0.989,4.79
TGTCAAAGTTCAAAGGTAACGAAAGTATCCACAC,7.51,6.49,4.27,5.02,1.67,6.08,9.12,7.76,6.04,7.45,0.62,4.53,1.27,1.66,3.32,5.76,3.79,6.83,1.29,5.22
CCTACTGGGCCAAATAGGTCATTGATGCCGATAA,1.09,1.66,0.941,1.91,-0.592,3.18,2.07,2.92,0.838,2.18,4.31,4.63,0.236,-0.456,1.27,1.88,0.588,2.32,0.564,2.23
GCTGCCAGGTCAACTGATGGTCAGCTAAAGCTCG,4.84,3.82,0.113,2.73,0.00556,4.4,2.42,3.09,0.281,1.61,2.71,2.73,0.45,-0.276,4.33,2.76,-0.337,4.22,-0.0772,4.46
TCATATCGGTAATACAGGTGAAAGTCGGCATCTA,0.812,0.733,0.448,0.822,0.305,1.58,0.895,2.79,3.92,3.03,2.51,1.96,1.47,0.852,1.2,0.46,0.585,0.605,1.17,0.527
CTCGAATGGTCGTGCTCAGGTGAGTATACCAAAC,-0.179,-0.419,-0.51,-0.227,-0.231,-0.0651,-0.329,-0.395,-0.488,-0.372,-0.307,0.137,-1.36,0.0362,-1,-0.335,-0.382,0.107,0.169,0.0892

# Source: the supplement of paper PMC6555819
